Data on 13 compounds can be found in PubChem BioAssay (EPA / NIEHS).

The nature of experiment [1]: CCTE_Mundy_HCI_iCellGluta_NOG_NeuriteCount: CCTE's Neurite Outgrowth Assay in iCellGluta cells for Neurite Count, Mundy Lab (AID 2284342; active means hit-call score of the fitted dose curve at least 0.9, where 1 is the maximum;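 further: chemical exposure about 48 hours starting 2 hours after plating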).
Experiment [2] relates to SERPINA7 (gene 6906). Briefly: CCTE_GLTED_hTBG: CCTE's human Thyroxine-binding Globulin (TBG) Inhibition Assay, Great Lakes Toxicology and Ecology Division (GLTED) Lab (AID 2284343; active means hit-call score of the fitted dose curve at least 0.9, where 1 is the maximum;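 further: active chemicals lower fluorescence versus DMSO baseline by displacing probe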). In short, it runs like this:
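Measures how far test chemicals displace ANSA bound to purified human TBG. The read-out is fluorescence at 380 nm excitation and 475 nm emission, taken after 2 h of incubation.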

Experiment [3] can be described thus: Tanguay_ZF_120hpf_MO24: Oregon State University Tanguay Lab 24 Hour Post-fertilization zebrafish Assay for Mortality (AID 2284389). In short, it runs like this:
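Dechorionated wild-type zebrafish embryos, 1 per well, statically exposed from 6 hpf at 28C, 0.64% DMSO final. Mortality scored as binary present/absent at 24 hpf by brightfield microscopy, relative to DMSO.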

Experiment [4] can be described thus: Tanguay_ZF_120hpf_CRAN: Oregon State University Tanguay Lab 120 Hour Post-fertilization zebrafish Assay for Craniofacial Malformation (AID 2284397). In short, it runs like this:
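Dechorionated Tropical 5D wild-type zebrafish embryos, one per well, were statically exposed from 6 to 120 hpf at 28C in 0.64% DMSO, with 5uM trimethyltin chloride as positive control. Craniofacial malformation was scored present/absent by brightfield microscopy, relative to DMSO.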

A short description of experiment [5]: Tanguay_ZF_120hpf_AXIS: Oregon State University Tanguay Lab 120 Hour Post-fertilization zebrafish Assay for Axial Malformation (AID 2284398). In short, it runs like this:
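Dechorionated 5D wild-type zebrafish embryos exposed statically, one per well, from 6 to 120 hpf at 28C, 0.64% DMSO. Axial malformation scored as present/absent by brightfield microscopy at 120 hpf; dead embryos not scored.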

The nature of experiment [6]: Tanguay_ZF_120hpf_EDEM: Oregon State University Tanguay Lab 120 Hour Post-fertilization zebrafish Assay for Edema Malformation (AID 2284400). In short, it runs like this:
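Dechorionated Tropical 5D wild-type embryos, one per well, statically exposed from 6 to 120 hpf at 28C in 0.64% DMSO. Edema scored present/absent by brightfield microscopy at 120 hpf; dead embryos not scored; fit versus DMSO.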

Experiment [7] in a line: Tanguay_ZF_120hpf_MUSC: Oregon State University Tanguay Lab 120 Hour Post-fertilization zebrafish Assay for Muscle Malformation (AID 2284401). Summed up: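 Dechorionated Tropical 5D wild-type zebrafish embryos exposed statically from 6 to 120 hpf at 28C, one per well, in 0.64% DMSO. Muscle malformation scored present/absent by brightfield microscopy at 120 hpf, fitted against DMSO.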

Experiment [8] is described as follows: Tanguay_ZF_120hpf_TCHR: Oregon State University Tanguay Lab 120 Hour Post-fertilization zebrafish Assay for Touch Responsive (AID 2284403). Summed up:
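Dechorionated Tropical 5D wild-type zebrafish embryos, one per well from 6 hpf, were statically exposed to 120 hpf at 28 °C (0.64% DMSO). Touch response was scored present/absent at 120 hpf and not scored in dead larvae.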

The nature of experiment [9]: Tanguay_ZF_120hpf_ANY: Oregon State University Tanguay Lab 120 Hour Post-fertilization zebrafish Assay for Any Mortality and Malformation (AID 2284404). Summed up:
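Dechorionated Tropical 5D wild-type embryos, one per well from 6 hpf, static exposure in sealed, dark plates at 28C until 120 hpf, 0.64% DMSO final. Brightfield scoring of mortality and malformations as binary presence/absence, pooling 13 morphology endpoints.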

Experiment [10] can be described thus: CCTE_Padilla_ZF_Score.Craniofacial: CCTE's 144 Hour Post-fertilization zebrafish Assay Score for Craniofacial Malformation, Padilla Lab (AID 2284405). Summed up:
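Wild-type zebrafish embryos (with chorions), one per well in 10% Hanks', were dosed at 6–8 hpf in sealed plates and kept at 26C. They were rinsed at 5 dpf. At 6 dpf two blinded assessors scored craniofacial malformations by brightfield stereomicroscopy.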

The nature of experiment [11]: CCTE_Padilla_ZF_Score.Edema: CCTE's 144 Hour Post-fertilization zebrafish Assay Score for Edema Malformation, Padilla Lab (AID 2284406). Summed up:
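Wild-type zebrafish embryos, one per well in Hanks' solution, dosed at 6-8 hpf, sealed and reared at 26C on a 14:10 h cycle; rinsed on 5 dpf. At 6 dpf, blinded assessors scored edema by stereomicroscopy.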

Experiment [12] can be described thus: CCTE_Padilla_ZF_Score.Position: CCTE's 144 Hour Post-fertilization zebrafish Assay Score for Position, Padilla Lab (AID 2284409). In short, it runs like this:
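Wild-type zebrafish embryos (with chorions) exposed singly from 6–8 hpf in sealed wells of Hanks' solution at 26C, rinsed at 5 dpf. At 6 dpf, blinded assessors scored abnormal water-column position by brightfield stereomicroscopy, relative to DMSO.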

Experiment [13] in a line: CCTE_Padilla_ZF_Score.Tail: CCTE's 144 Hour Post-fertilization zebrafish Assay Score for Tail Malformation, Padilla Lab (AID 2284414). Summed up: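 Wild-type zebrafish embryos, one per well in 200 uL 10% Hanks', dosed at 6-8 hpf, sealed, and kept at 26 C on a 14:10 h light cycle. Chemical was rinsed out at 5 dpf. Blinded brightfield scoring of tail defects followed at 6 dpf.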

Experiment [14] can be described thus: CCTE_Padilla_ZF_Score.Blood_pooling: CCTE's 144 Hour Post-fertilization zebrafish Assay Score for Blood Pooling, Padilla Lab (AID 2284415). Summed up: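 Wild-type outbred zebrafish embryos, one per well in 10% Hanks', exposed from 6–8 hpf in sealed plates at 26C on 14:10 h light:dark, rinsed at 5 dpf. Blinded stereomicroscope scoring of blood pooling at 6 dpf; gain-of-signal versus DMSO.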

Experiment [15] in a line: CCTE_Padilla_ZF_Score.Any: CCTE's 144 Hour Post-fertilization zebrafish Assay Score for Any Mortality or Malformation, Padilla Lab (AID 2284416). In short, it runs like this:
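Wild-type zebrafish embryos with chorions, one per well in 10% Hanks' from 6–8 hpf, dosed in sealed plates at 26 C, 14:10 h light:dark; rinsed at 5 dpf; blinded scoring at 6 dpf for death or malformation, versus DMSO.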

Records with an inconclusive call do not appear. Calls of active or inactive are those of the source. How the source made its calls, unless noted: active means hit-call score of the fitted dose curve at least 0.9, where 1 is the maximum; inactive means score below 0.9.

Broadly, the AC50 is the concentration giving half of the maximal activity seen. Consider `CCOP(=S)(OCC)SCSCC`, for which the compound was classed as inactive in experiment [1]. Also, the AC50 in experiment [2] is 24.7 µM (active).
`CCOc1ccc(C(C)(C)COCc2cccc(Oc3ccccc3)c2)cc1`: the result in [1] and in experiment [2] was inactive.
`O=C(O)C=CC(F)(C(F)(F)F)C(F)(F)F`: the call in [1], in [3], in experiment [4], in experiment [5], in [6] and in [7] was inactive. The call in [8], in experiment [9], in [10], in experiment [11], in experiment [12] and in [13] was inactive. For the same compound, the outcome in experiment [14] and in experiment [15] was inactive.
In the case of `O=C(O)C(F)(F)OC(F)(F)C(F)(F)OC(F)(F)F`, the outcome in [1], in [3], in [4], in [5], in experiment [6] and in experiment [7] was inactive. Also, the compound was classed as inactive in experiment [8], in experiment [9], in experiment [10], in experiment [11], in experiment [12] and in experiment [13]. In addition, the outcome in experiment [14] and in experiment [15] was inactive.
As for `CO/N=C(/C(=O)OC)c1ccccc1COc1ccccc1C`, the AC50 in experiment [1] was 28.7 µM (active); in experiment [2], 34.2 µM (active).
Regarding `O=C(O)C(F)(F)OC(F)(F)C(F)(F)OC(F)(F)C(=O)O`, the outcome in experiment [1], in experiment [3], in experiment [4], in experiment [5], in experiment [6] and in [7] was inactive. For the same compound, the compound was classed as inactive in [8], in experiment [9], in experiment [10], in experiment [11], in experiment [12] and in experiment [13]. Besides, the compound was classed as inactive in experiment [14] and in experiment [15].
As for `CCCCC(CC)COP(=O)(Oc1ccccc1)Oc1ccccc1` (stereo not given), the half-maximal activity concentration (AC50) in experiment [2] is 4.21 µM (active).
`NC(=O)C(F)(F)C(F)(F)F`: the result in experiment [3], in experiment [4], in [5], in [6], in experiment [7] and in experiment [8] was inactive. The compound was called inactive in experiment [9], in experiment [10], in [11], in experiment [12], in [13] and in [14]. In experiment [15], the result was inactive.
As for `OCC(F)(F)OC(F)(F)C(F)(F)OC(F)(F)C(F)(F)OC(F)(F)F`, the outcome in [1], in experiment [3], in experiment [4], in [5], in experiment [6] and in experiment [7] was inactive. In addition, the outcome in experiment [8], in experiment [9] and in [14] was inactive. Further, the AC50 in [10] is 20.2 µM (active); in experiment [11], 73.7 µM (active); in [12], 34.4 µM (active); in experiment [13], 20.2 µM (active); in [15] it was 27.5 µM (active).
For the compound `COC(=O)C(F)(F)C(F)(F)OC(F)(C(F)(F)F)C(F)(F)OC(F)=C(F)F` (stereo not given), the AC50 in experiment [2] is 22.3 µM (active); in experiment [3], 21.4 µM (active); in [9] it was 22.2 µM (active). For the same compound, the outcome in experiment [4], in experiment [5], in experiment [6], in experiment [7], in experiment [8] and in [10] was inactive. Besides, the compound was called inactive in [11], in experiment [12], in [13], in [14] and in experiment [15].
With `CCOP(=S)(Oc1ccc([N+](=O)[O-])cc1)c1ccccc1` (stereo not given), in experiment [2], the AC50 is 1.84 µM (active).
As for `O=[N+]([O-])c1ccc(Cl)c(Cl)c1`, the call in experiment [2] was inactive.
Take `CC(O)C(F)(F)C(F)(F)F` (stereo not given): the compound was classed as inactive in experiment [3], in experiment [4], in experiment [5], in [6], in [7] and in [8]. Further, the outcome in experiment [9], in [10], in experiment [11], in experiment [12], in experiment [13] and in experiment [14] was inactive. Also, in experiment [15], the compound was called inactive.
